Compound activity: PubChem BioAssay, National Center for Advancing Translational Sciences (NCATS)
D1 agonist: activates the human D1 dopamine receptor; 360,000 tested, 1% active; HEK293 T-REx D1 cells, calcium flux, agonist mode; activation, % at 2 µM; AID 504660; P21728; also: 0% is about no effect
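Tetracycline-induced HEK293 TREx D1 cells, force-coupled to calcium signalling, were dye-loaded with a no-wash calcium kit. Compound was pin-added after a 10 s baseline. Fluorescence was read kinetically at 1 cycle/s for 180 s, with calcium rises flagged as agonism.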
TRHR ag: agonists of human TRH receptor | P34981 | TRHR cells, calcium flux fluo-8, FDSS agonist mode | activation, % at 2 µM | 360,000 tested, 0.18% active | AID 493084; also: 0% is about no effect
Target sequence (P34981 whole entry, looked up): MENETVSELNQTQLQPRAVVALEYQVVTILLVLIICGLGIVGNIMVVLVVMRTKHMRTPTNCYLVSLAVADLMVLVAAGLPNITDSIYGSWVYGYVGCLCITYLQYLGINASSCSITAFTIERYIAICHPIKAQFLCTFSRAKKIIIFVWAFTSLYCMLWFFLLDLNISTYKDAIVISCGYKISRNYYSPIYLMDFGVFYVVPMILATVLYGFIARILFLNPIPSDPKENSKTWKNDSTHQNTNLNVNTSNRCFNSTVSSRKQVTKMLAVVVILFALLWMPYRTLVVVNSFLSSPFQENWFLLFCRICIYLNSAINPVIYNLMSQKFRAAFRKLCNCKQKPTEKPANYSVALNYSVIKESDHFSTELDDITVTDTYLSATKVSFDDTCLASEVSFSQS
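Fluo-8-loaded TRHR cells; 10 s baseline, compound added, kinetic Ca2+ fluorescence read 1/s, agonist mode.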
D1 potentiator: human D1 dopamine receptor positive modulation; P21728; HEK293 TREx D1 cells, calcium flux, dopamine EC20 potentiation; potentiation, % at 10 µM; 360,000 tested, 0.036% active; in the data active = potentiation above about 30%; also: 0% is about no effect
TRHR enhancer: TRH receptor (human) allosteric enhancement | TRHR cells, fluo-8 calcium fluorescence, EC20 TRH enhancement | AID 493056 | P34981 | enhancement, % at 2 µM | 360,000 tested, 0.66% active; in the data active = enhancement above about 30%; also: 0% is about no effect
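TRHR-expressing cells loaded with fluo-8 calcium dye were read kinetically (ex 480/em 530) during compound addition, then stimulated with an EC20 of TRH (10 nM final). Enhancement of the Gq-mediated intracellular calcium response was scored.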
D1 antagonist: antagonists of human D1 dopamine receptor; HEK293 TREx D1 cells, calcium flux, dopamine EC80; stronger effect = lower value; activity change, negative = inhibition, % at 10 µM; 360,000 tested, 3.2% active; AID 504652; in the data active = activity change below about -30%; also: % is scaled to controls: 0 for no effect and ±100 for the full control effect
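Calcium flux readout: force-coupled, inducible Hek293 Trex D1 line, cells induced overnight at 30 C with tetracycline, dye-loaded 30–90 min at RT. Antagonism scored against EC80 dopamine challenge given 180 s after compound.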
* = called active by the depositor; . = not tested or not shown. This is a sample that favours compounds with a hit; in the whole collection about 4.7% have one here. Rule as the data show it, unless noted: active = activation above about 30%; inactive = the rest.

SMILES	D1 agonist	TRHR ag	D1 potentiator	TRHR enhancer	D1 antagonist
O=C(NNC(=S)NC(=O)C12CC3CC(CC(C3)C1)C2)c1ccncc1	136.1*	35.9*	-5.0	6.1	0.0
CCCOC(=O)C(=O)NNc1ccccc1	1.7	0.2	-13.3	32.1*	-3.7
Cn1cc(C=C2C(=O)CC(C)(C)CC2=O)c2ccccc21	-1.0	-0.1	-0.7	-3.9	4.4
CCN1C(Nc2ccccc2)=NC[C@@H]1CC(C)C	2.7	16.9	0.9	-7.5	4.0
O=C(Cc1cccs1)Nc1nc(-c2ccc(F)cc2F)cs1	15.1	0.2	7.9	5.6	-43.7*
COc1ccc(-n2c(C)cc(/C=C3\SC(=S)N(Cc4ccco4)C3=O)c2C)cc1	20.5	2.8	-6.8	4.1	-9.0
CCN(CCO)Cc1csc2ccc(Cl)cc12	2.6	-0.2	-3.5	-1.7	3.5
O=C1CSC(c2ccccn2)N1c1ccc(Cl)c(Cl)c1 (configuration not stated)	9.7	-1.0	-4.2	6.9	5.9
CCC(=O)Nc1ccccc1C(=O)OCc1cc(=O)n2cc(C)sc2n1	1.4	-0.3	-0.7	2.7	-0.5
CN(C)c1c2ccccc2nc2c(F)c(F)c(F)c(F)c12	2.4	0.2	1.9	-5.4	2.7
CCC(=O)N/C(=N/c1nc(C)cc(C)n1)Nc1ccc(C)cc1	0.3	-0.2	-7.7	-8.0	-42.6*
Cc1ccc(C)c(S(=O)(=O)NCc2ccc(C(=O)N3CCCCCC3)cc2)c1	13.1	0.2	-9.8	-10.5	-31.9*
CC1CN(c2nc3ccccn3c(=O)c2/C=C(\C#N)S(=O)(=O)c2ccccc2)CC(C)O1 (configuration not stated)	2.9	0.7	-0.4	-4.6	2.5
COc1cccc(/C=N/NC(=O)c2[nH]c(C)c(C(=O)N/N=C/c3cccc(OC)c3O)c2C)c1O	-0.5	0.6	-7.5	-4.3	-77.3*
O=C(CSC1=NS(=O)(=O)c2cc(Cl)ccc2N1)Nc1cccc(F)c1	1.2	-1.4	-3.7	5.0	-10.5
CC1=C(C)C(=O)N(C(C)CCc2ccccc2)C1=O (configuration not stated)	3.5	0.2	-1.4	-3.5	-1.1
Cc1ccsc1/C=N/NC(=O)c1cc(-c2ccncc2)nc2ccccc12	2.0	-0.6	-6.0	35.9*	-0.6
COc1cc(NC(=O)C2CCN(S(=O)(=O)Cc3ccccc3)CC2)c(OC)cc1Cl	-2.6	-0.5	-2.1	-1.7	-4.2
Cc1cc(N2CCOCC2)nc(NCc2ccccc2)n1	45.1*	-0.3	-6.4	-0.8	-63.4*
COc1ccc(OC)c(CNC(=O)CN2N=C(c3ccc(Cl)cc3)CCC2=O)c1	0.7	-0.4	0.1	-13.9	-0.3
C=CCn1c(N)cc(=O)nc1SCC(=O)Nc1ccc(C)cc1	3.1	0.3	-5.2	38.7*	5.6
COc1ccc(S(=O)(=O)N(C)c2ccc(C(=O)Nc3c(C)n(C)n(-c4ccccc4)c3=O)cc2)cc1	-0.4	0.4	-1.0	8.2	4.1
COc1ccc(C)cc1Nc1n[n+](-c2ccccc2)c(-c2ccc(N(C)C)cc2)s1	1.2	0.6	-19.1	-8.0	-56.8*
CCCCCCOc1ccc(NC(=O)CC2C(=O)N(CC)C(=S)N2Cc2ccco2)cc1 (configuration not stated)	7.7	0.1	-4.3	-6.0	-40.3*
C/C(=N\Nc1nccnc1Cl)c1ccc(O)c(C)c1	0.8	-0.4	0.9	23.4	-8.8
SMILES	D1 agonist	TRHR ag	D1 potentiator	TRHR enhancer	D1 antagonist
CN(CC(=O)Nc1ccc(Cl)cc1)C(=O)c1cccc(S(=O)(=O)N2CCN(Cc3ccccc3)CC2)c1	3.3	1.1	-12.7	-7.3	-31.5*
Cc1ccc(NS(=O)(=O)c2ccc(C(=O)NCC(c3ccco3)N(C)C)cc2)cc1 (configuration not stated)	52.7*	4.6	-7.0	5.8	-31.3*
CCC(C)NC(=O)c1ccc(CS(=O)(=O)c2ccc(OC)cc2)o1 (configuration not stated)	-0.6	-0.1	7.5	-6.1	-37.8*
CSc1nsc(NC(=O)OCc2ccc(Cl)cc2)n1	26.1	1.1	-5.8	0.0	-36.4*
O=C(Nc1ccc2c(c1)C(=O)NC2=O)c1cccc(Cl)c1	-0.8	-0.7	-5.5	-0.7	-33.0*
Cc1ccccc1NC(=O)CCc1c(C)nc2c(c1C)c(=O)n(C)c(=O)n2C	2.5	0.1	-0.8	0.3	-5.6
N#CC1=C(N)NC(SCc2ccccc2)=C(C#N)C12CCCCC2	18.6	-0.4	-0.6	-6.8	-36.2*
CCOc1ccc(NC(=O)CC2C(=O)N(c3ccccc3)C(=O)N2Cc2ccc3c(c2)OCO3)cc1 (configuration not stated)	0.2	-0.7	1.1	-1.4	-50.9*
O=C(NC1CCCCC1)c1cc(Nc2cccc(C(F)(F)F)c2)nc2ccccc12	3.4	0.6	-7.5	-0.6	-11.7
Cc1cc(OCC(=O)Nc2ccc(N3CCN(C)CC3)cc2)ccc1Cl	24.4	0.4	-19.4	-5.7	-83.4*
Oc1ccc(-c2csc(Nc3ccccn3)n2)cc1	2.2	0.0	-19.9	-4.5	-79.3*
CCOC(=O)N1CCN(CC(=O)N2c3ccccc3Sc3ccccc32)CC1	47.1*	-0.5	11.6	8.0	-4.7
O=C(CSc1nc(-c2ccccc2)nc2c1Cc1ccccc1O2)N1CCCCC1	5.1	-0.9	2.0	-0.5	-0.1
COc1ccccc1N(Cc1cc2cccc(C)c2[nH]c1=O)C(=O)c1cccc(Cl)c1	9.4	-1.4	2.0	10.7	7.4
COC(=O)COc1nsnc1N1CCOCC1	1.4	0.3	-5.5	-0.9	-60.4*
Cc1ccc(-c2nnn(CC(=O)N(c3ccccc3F)C(CC(C)C)C(=O)NCC3CCCO3)n2)cc1 (configuration not stated)	0.5	-0.2	-0.1	11.4	-37.8*
CCCc1cc(C(=O)NCc2ccco2)no1	0.1	0.1	-9.2	-2.5	-34.9*
COCCN(C(=S)Nc1cccc(C)c1C)C(C)c1ccco1 (configuration not stated)	1.9	0.1	-5.7	-7.8	18.0
COc1ccc(NS(=O)(=O)NC(=O)c2c[nH]c3ccccc23)cc1	-0.5	0.5	-1.2	0.9	-11.7
CCc1nc(SCC(=O)Nc2ccccc2C(=O)OC)n[nH]1	-0.5	0.3	3.6	4.1	-5.8
O=C(CNC(=O)c1ccc(Br)o1)NNC(=O)c1ccc(Br)cc1	0.5	0.4	-2.1	-13.4	4.9
O=C(COC(=O)c1ccc(S(=O)(=O)N2CCCCC2)cc1)Nc1ccccc1	33.7*	1.3	.	8.0	11.1
